# From PubChem BioAssay AID624256 (NMMLSC, 2012)
# Out of some 360,000 compounds screened, about 3,700 (1%) were called active. Not shown: some 2% with an inconclusive outcome.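 Rule for the calls: active = normalized GFP-positive differentiation at or above the plate's own cutoff, the solvent-only control mean plus 3 SD; inconclusive = no clear call, values can overlap the other calls; inactive = the rest.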 Only a selection was taken, and actives are over-represented in it overall.
# Assay: induction of myeloid progenitor differentiation, primary screen, cell-based, flow cytometry, MLPCN library (AID 624256);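 for GFP+ MAC1+ double positive: cells exposed to compound for four days before flow analysis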;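 for normalized GFP-positive differentiation: cells exposed to compound for four days before flow analysis; 0% = DMSO wells and 100% = fulvestrant positive control at 5 µM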
# Settings: ER-HoxA9 myeloid progenitors, lysozyme-GFP differentiation, at 10 µM; GFP+ MAC1+ double positive: measured here: differentiation confirmed by MAC1 staining, stronger effect = higher value; normalized GFP-positive differentiation: stronger effect = higher value
SMILES,GFP+ MAC1+ double positive [%],outcome,normalized GFP-positive differentiation
O=C(Nc1cccc(F)c1)c1cc(-c2ccco2)nc2ccccc12,0.5,inactive,
COC(=O)c1c(C)[nH]c(C(=O)/C=C/c2ccc(Cl)cc2)c1C,0.4,inactive,
CCCOc1ccc(C2=CSC3=NCCN23)cc1Cl,0.8,inactive,
COc1c(C(=O)N2CCCC2)ccc2ccccc12,0.8,inactive,
CN(C)c1ccc(C=C2C(=O)OC3(CCCC3)OC2=O)cc1,0.1,inactive,
O=C(Nc1cccc(NC(=O)c2ccccc2[N+](=O)[O-])c1)c1ccccc1Cl,0.4,inactive,
O=C(CC[C@H]1O[C@@H](n2ccc(=O)[nH]c2=O)[C@H](O)[C@@H]1O)N[C@H](Cc1ccccc1)C(=O)NCCCN1CCCC1=O,0.7,inactive,
O=C1CCNCCN1[C@H](CO)Cc1ccccc1,1.1,inactive,
O=C(c1ccccc1)N1CCC(CC2CC(c3ccc(Cl)cc3)=NO2)(C(=O)NCC2CCCCC2)CC1 (stereo not given),1.5,inactive,
COc1cc(/C=C2/C(=O)NN(c3cccc(Cl)c3)C2=O)cc(Br)c1O,11.4,,287% (active)
Cc1cnc(C(=O)N2CCCC(N3CCN(c4ccccc4F)CC3)C2)cn1 (stereo not given),6.8,inactive,
CCOc1ccc(C2C(C#N)=C(N)N(N(C)C)C3=C2C(=O)CCC3)cc1 (stereo not given),0.6,inactive,
CN1OC[C@@H]2CN(S(=O)(=O)c3cccc4ccccc34)[C@H](c3ccc(N4CCCCC4)cc3)C[C@@H]21,0.8,inactive,
CC(C)(C)N1C(=O)c2c(C(=O)OCc3ccccc3)[nH]c(-c3ccccc3)c2C1=O,1.4,inactive,
Fc1cccc(Cc2c(-c3cccc(Cl)c3)nc3ccc(Br)cn23)c1,0.4,inactive,
CCOC(=O)[C@]12CCC=C1N(Cc1ccco1)C(=O)[C@H](CC(=O)NCc1cccc(C(F)(F)F)c1)C2,1.6,inactive,
Cn1nc(C(F)(F)F)c2cc(C(=O)N3CCOCC3)sc21,0.1,inactive,
CCc1c(-c2ccc(F)cc2)ncn1Cc1cccc(-c2ccccc2)c1,3.4,inactive,
N#CCC(=O)NC(=O)NCC1CC1,1.2,inactive,
O=C1NC[C@H](CCCCN2C[C@H](Cc3ccc(O)cc3)N(CC3CCCCC3)C(=O)C2=O)N(CCc2ccccc2)C1=O,0.6,inactive,
CCC(c1nc2ccccc2[nH]1)n1c(=O)c(-c2cccs2)nc2ccccc21 (stereo not given),2.5,inactive,
CC(C)c1nc2ccc(C(=O)O)cc2[nH]1,15,,15.9% (active)

SMILES,GFP+ MAC1+ double positive [%],outcome,normalized GFP-positive differentiation
Nc1[nH]c(C(=O)c2ccccc2)c(-c2ccncc2)c1C(=O)NCc1cccc2ccccc12,1.6,inactive,
O=C(c1ccc(C(F)(F)F)cc1)N1CCC(=O)N([C@H](COCc2ccccc2)Cc2ccccc2)CC1,0.6,inactive,
Cc1cc(=O)oc(C)c1C(=O)NCc1ccc(F)cc1,9.2,inactive,
CN(CCOc1ccccc1)C(=O)c1cc(-c2ccco2)nc2ccccc12,1.1,inactive,
COc1ccc2nc(N3CCN(C(=O)c4ccc([N+](=O)[O-])o4)CC3)sc2c1,7.3,,33.6% (active)
O=C(NCc1ccccc1Cl)C1CCCN1S(=O)(=O)c1ccc(F)cc1 (stereo not given),0.6,inactive,
O[C@@H]1C[C@H](c2ccccc2)N(Cc2cccs2)C[C@H]1n1cc(C2CC2)nn1,0.6,inactive,
Cc1cc(=O)oc2c3c(cc(OCC(=O)NCC(O)c4ccccc4)c12)OC(C)(C)CC3 (stereo not given),7.8,inactive,
O=C(c1ccco1)N1CCN(C(=O)C2CC(c3ccc(Cl)c(Cl)c3)=NO2)CC1 (stereo not given),0.9,inactive,
O=C(N/N=C/c1ccccc1O)/C(=C/c1ccccc1)CCO,4.1,,31.5% (active)
CCOc1ccc(C(=O)Nc2cccc(-c3ccc4nncn4n3)c2)cc1,1.2,inactive,
O=C(Nc1cccc2ccccc12)c1[nH]c(-c2ccccc2)c2c1C(=O)N(C1CC1)C2=O,1.2,inactive,
CC(C)CNC(=O)COC(=O)/C=C/c1ccco1,0.7,inactive,
Cc1ccc(Oc2nc3ccccc3n3c(C)nnc23)cc1,5.3,inactive,
CCN1CC(CN(C)Cc2nc(-c3ccc(Cl)cc3)no2)CC1=O (stereo not given),0.3,inactive,
O=C(COC(=O)c1ccc(O)cc1O)NC(=O)c1ccccc1,0,inactive,
Cc1ccc(C(=O)Nc2c(-c3ccccc3)[nH][nH]c2=O)cc1,0.3,inactive,
C[C@@H]1CN([C@@H](C)CO)C(=O)c2cc(NC(=O)C3CC3)ccc2O[C@H]1CN(C)C,1.9,inactive,
CCC(=O)c1ccc(OCC(=O)OCC(=O)N2CCc3ccccc3C2)cc1,0.4,,6.6% (active)
Cc1cc(NC(C)C)n2c(nc3ccccc32)c1C#N,1,inactive,
CC(=O)Nc1cc(-c2cccc(CO)c2)cn2c(-c3cccc(C(F)(F)F)c3)cnc12,0.8,inactive,
Oc1ccc2ccc3cccc[n+]3c2c1,0.9,,10.9% (active)

SMILES,GFP+ MAC1+ double positive [%],outcome,normalized GFP-positive differentiation
Cc1cccc(CC2(O)C(=O)Nc3ccccc32)n1 (stereo not given),29.8,,367% (active)
O=C1c2ccccc2-c2ncnc3c(N4CCOCC4)cc(N4CCOCC4)c1c23,4.8,,41.7% (active)
O=C(Cc1cccs1)NCc1cccc(C(F)(F)F)c1,3.5,,341% (active)
COCCCn1c(=O)/c(=C/c2ccccc2OC(C)C)s/c1=C(\C#N)C(=O)Nc1ccc(C(=O)O)cc1,2.8,,20.2% (active)
COc1cc2[nH]c(O)c(C=O)c2cc1OC,0.7,inactive,
O=C(CN1C(=O)CSC1=O)N1CCCC(Nc2ccc(F)cc2)C1 (stereo not given),0.7,inactive,
O=c1oc2ccccc2c(=O)c2ccccc12,1.6,inactive,
N#CC1=C(N)Oc2c(ccc3cccnc23)C1c1ccncc1 (stereo not given),0,inactive,
CCOc1ccc(CCN2C(=S)N([C@@H](CC(C)C)CN3CCC[C@@H]3CN3C(=S)NC[C@@H]3Cc3ccc(O)cc3)C[C@@H]2CC(C)C)cc1,0.7,inactive,
Cc1ccc2nc(-c3ccccc3)c(CC3CCCCC3)n2c1,0.3,inactive,
CCCCOCCCNC(=O)C[C@@H]1C[C@@]2(C(=O)OCC)CCCC=C2N(CCC2=CCCCC2)C1=O,1.7,inactive,
CN(Cc1ccccn1)Cc1nc(-c2ccc(Cl)cc2)no1,0.5,,34.3% (active)
CCN(CC)S(=O)(=O)c1cc(C(=O)Nc2cc(S(=O)(=O)N3CCOCC3)ccc2N2CCCC2)ccc1F,0.3,inactive,
Nc1ccc(S(=O)(=O)NC(=O)c2ccccc2)cc1,0.9,inactive,
Cc1ccc(S(=O)(=O)N2CC[C@H]3[C@@H](C2)C(=O)C[C@@H](c2ccccc2)N3S(=O)(=O)c2ccc(C)cc2)cc1,2.5,inactive,
Cc1ccc(NS(=O)(=O)c2cc3c(cc2Br)NC(=O)CO3)cc1C,2.1,inactive,
CCN(CC)CCN(C)C(c1ccnc2ccccc12)c1nnnn1-c1ccc2c(c1)OCCO2 (stereo not given),2.1,inactive,
CC1Cc2ccccc2N1S(=O)(=O)c1cccc(C(=O)NCC(c2ccco2)N2CCCC2)c1 (stereo not given),1.4,,21.5% (active)
CSCCC(c1nnnn1Cc1ccccc1)N1CCN(C/C=C/c2ccccc2)CC1 (stereo not given),1.1,inactive,
CN(C)CCCOc1ccc(-c2ccc3nccn3c2)cn1,0.4,inactive,
COc1cccc(CN(C)C(=O)CC[C@H]2O[C@@H](n3cnc4c(NC(=O)c5ccccc5)ncnc43)[C@H](O)[C@@H]2O)c1,0.5,inactive,
Cc1ccccc1-c1nc(NC(C)C)nc2cc(-c3ccccc3)sc12,0.6,inactive,

SMILES,GFP+ MAC1+ double positive [%],outcome,normalized GFP-positive differentiation
CCN(CC)C(=O)C1CCCN(Cc2cccc(Cl)c2)C1 (stereo not given),1,inactive,
CC(C)c1nc(SCC(=O)Nc2cccc(C(=O)O)c2)c2c3c(sc2n1)CCCC3,1.4,inactive,
Cc1ccc(NC(=O)[C@H](Cc2ccccc2)NC(=O)CC[C@H]2O[C@@H](n3ccc(=O)[nH]c3=O)[C@H](O)[C@@H]2O)cc1C,0.8,inactive,
CC(C)n1cnc2c(NCc3ccccc3)cc(OCC3CCN(C)CC3)cc21,8.3,,28.4% (active)
Cc1ccc2cc(CN(c3ccc(C)c(C)c3)S(C)(=O)=O)c(=O)[nH]c2c1,0.3,inactive,
O=C(COC(=O)Cn1cnc2ccccc2c1=O)NCc1ccccc1Cl,0.9,inactive,
CCCCCCCNC(=O)C1(CC2CC(c3cccc(Br)c3)=NO2)CCN(C(=O)c2cc(OCC)c(OCC)c(OCC)c2)CC1 (stereo not given),7.1,,26.1% (active)
Cc1[nH]c2ccccc2c1C(=O)COC(=O)c1c(-c2ccccc2)noc1C,0.6,inactive,
O=C(NNC(=S)NCc1ccco1)C(c1ccccc1)c1ccccc1,5.5,,175% (active)
Cc1nc(Nc2ccccc2F)c2nnn(Cc3ccccc3Cl)c2n1,0.5,inactive,
COCCCn1cc(CN2CC(N(C)C)CS2(=O)=O)nn1 (stereo not given),0.8,inactive,
Cc1cccc(C)c1NC(=O)C(c1ccc(C(F)(F)F)cc1)n1c(=O)c(-c2ccco2)nc2ccccc21 (stereo not given),2.6,inactive,
Nc1nc2c(Br)ccc(Br)c2cc1C(=O)NCCc1ccccc1,0.7,inactive,
CC(C)(C)NC(=O)C(CCc1ccccc1)n1c(=O)c(-c2ccccc2)nc2ccccc21 (stereo not given),3.2,inactive,
CC1(C(=O)Nc2ccc3c(c2)OCCO3)CSCC(=O)N1CCOc1ccccc1 (stereo not given),3.3,inactive,
Cc1cc2nc(-c3ccc(Cl)cc3)c(Cc3cccc(F)c3)n2c(C)c1Br,1.3,inactive,
CN(C)CCCNC(=O)/C=C/c1ccc(OCc2c(F)cccc2Cl)cc1,0.3,inactive,
c1ccc(C[C@H]2CNCCN2CCC23CC4CC(CC(C4)C2)C3)cc1,4,,18.5% (active)
Cc1ccc(-n2nc3cc(C)c(NC(=O)c4cccnc4)cc3n2)cc1,5.5,,15.8% (active)
